Test results as given in PubChem BioAssay (NCI).
Compounds without any hit were thinned out: in the full panel of roughly 79,000, 15% have a hit. Active and inactive are the calls of the source. No stated cut-off is given here; in the data, active means growth inhibition above about 70%; inactive means the rest.

Experiments:
[1] = NCI Yeast Anticancer Drug Screen. Data for the wt1 strain (AID 149);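 further: 0% = growth of vehicle-treated wt1 cultures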; conditions: S. cerevisiae wt1 strain (SPY 50644) growth inhibition, stronger effect = higher value
Outline: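 Each compound is tested on wt1 yeast and the loss of growth versus vehicle gives the inhibition value.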

[2] = NCI Yeast Anticancer Drug Screen. Data for the rad50EPP+ strain (AID 151);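 further: 0% = growth of vehicle-treated control cultures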; conditions: S. cerevisiae rad50 mutant strain, stronger effect = higher value
Outline: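 Read-out is yeast growth inhibition relative to vehicle; cells used were the rad50EPP+ strain.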

[3] = NCI Yeast Anticancer Drug Screen. Data for the mgt1 strain (AID 153); conditions: S. cerevisiae mgt1 mutant growth inhibition, stronger effect = higher value
Outline: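 Measured: inhibition of mgt1 yeast growth by compound, normalized to vehicle-treated cultures.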

[4] = NCI Yeast Anticancer Drug Screen. Data for the rad50 strain (AID 155);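 further: 0% = growth of vehicle-only cultures of the same strain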; conditions: S. cerevisiae rad50 strain growth inhibition, stronger effect = higher value
Outline: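 Vehicle-treated cultures provide the reference for the growth inhibition reported for compound-exposed, repair-deficient yeast.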

[5] = NCI Yeast Anticancer Drug Screen. Data for the mec2-1 strain (AID 157); conditions: S. cerevisiae mec2-1 strain, stronger effect = higher value
Outline: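 Using mec2-1 yeast: add compound, measure growth, express inhibition versus vehicle-treated cultures.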

[6] = NCI Yeast Anticancer Drug Screen. Data for the rad14 strain (AID 159);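 further: 0% = growth of vehicle-treated control cultures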; conditions: S. cerevisiae rad14 strain growth inhibition, stronger effect = higher value
Outline: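 Inhibition of growth is reported for a repair-deficient yeast mutant following compound treatment, calculated relative to cultures that received vehicle.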

[7] = NCI Yeast Anticancer Drug Screen. Data for the sgs1 mgt1 strain (AID 161);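 further: 0% = growth of cultures given vehicle only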; conditions: S. cerevisiae sgs1 mgt1 strain, stronger effect = higher value
Outline: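 Percent growth inhibition was derived by comparing compound-exposed mutant yeast with vehicle-exposed cultures. The strain carries alterations in DNA damage repair.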

[8] = NCI Yeast Anticancer Drug Screen. Data for the CLN2oe strain (AID 163);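 further: 0% = growth of vehicle-only control cultures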; conditions: S. cerevisiae CLN2oe strain, stronger effect = higher value
Outline: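 Whole-cell yeast growth assay. A strain engineered for altered cell-cycle control received compound, and inhibition relative to vehicle-treated cultures was recorded.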

[9] = NCI Yeast Anticancer Drug Screen. Data for the cln2 rad14 strain (AID 165);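 further: 0% = growth equal to vehicle treated cultures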; conditions: S. cerevisiae cln2 rad14 strain, stronger effect = higher value
Outline: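 Yeast strain cln2 rad14, bearing defects in cell cycle control and DNA repair, serves as the test system; values reflect growth inhibition compared with vehicle.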

[10] = NCI Yeast Anticancer Drug Screen. Data for the bub3 strain (AID 167); conditions: S. cerevisiae bub3 mutant strain, stronger effect = higher value
Outline: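 Mutant yeast screening strain plus compound; vehicle-treated cultures serve as the 0% inhibition reference.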

[11] = NCI Yeast Anticancer Drug Screen. Data for the wt2 strain (AID 169); conditions: S. cerevisiae wt2 strain growth inhibition, stronger effect = higher value
Outline: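 Treated yeast vs. vehicle-treated yeast: growth inhibition determined.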

[12] = NCI Yeast Anticancer Drug Screen. Data for the sgs1 strain (AID 173);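 further: 0% = growth of vehicle-only control cultures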; conditions: S. cerevisiae sgs1 mutant, stronger effect = higher value
Outline: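 A genetically defined yeast mutant is incubated with the test compound, and its growth is compared to that of the same strain given vehicle.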

[13] = NCI Yeast Anticancer Drug Screen. Data for the mlh1 rad18 strain (AID 175); conditions: S. cerevisiae mlh1 rad18 strain growth inhibition, stronger effect = higher value
Outline: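 Steps: expose repair-defective yeast to compound; measure growth; express inhibition against vehicle-treated controls.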

[14] = NCI Yeast Anticancer Drug Screen. Data for the rad18 strain (AID 177); conditions: S. cerevisiae rad18 mutant growth inhibition, stronger effect = higher value
Outline: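 Measured value is growth inhibition of a yeast strain bearing a DNA repair alteration, referenced to vehicle-treated cells.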

[15] = NCI Yeast Anticancer Drug Screen. Data for the rad52 strain (AID 147);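 further: 0% = growth of vehicle-treated control cultures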; conditions: S. cerevisiae rad52 mutant growth inhibition, stronger effect = higher value
Outline: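 Here a repair-compromised yeast strain receives each compound; its growth is then quantified and normalised to vehicle-only controls.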

[16] = NCI Yeast Anticancer Drug Screen. Data for the mlh1 strain (AID 171);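 further: 0% = growth of vehicle-treated control cultures of the same strain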; conditions: S. cerevisiae mlh1 strain growth inhibition, stronger effect = higher value
Outline: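 A yeast strain with a defined genetic lesion serves as the test organism. Cultures receive compound or vehicle, and growth is measured.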

[17] = at 5.0 µM (retest, dose inferred, filed as 0.5)
[18] = at 50.0 µM (retest, dose inferred, filed as 5.0)

Measured: growth inhibition

CCOC(=O)C1=C(C)NC(C)=C(C(=O)OCC)C1c1ccccc1Cl
inactive: [1]; at 1.2 µM -8% | [1]; at 3.7 µM 3% | [1]; at 11.0 µM -6% | [1]; at 33.0 µM 40% | [2]; at 1.2 µM -5% | [2]; at 3.7 µM 13% | [2]; at 11.0 µM 9% | [2]; at 33.0 µM 17% | [2]; at 100.0 µM 26% | [3]; at 1.2 µM 14% | [3]; at 3.7 µM 14% | [3]; at 11.0 µM 19% | [3]; at 33.0 µM 54% | [4]; at 1.2 µM 9% | [4]; at 3.7 µM 23% | [4]; [17] 54% | [4]; at 11.0 µM 29% | [4]; at 33.0 µM 48% | [5]; at 1.2 µM 8% | [5]; at 3.7 µM -2% | [5]; [17] 52% | [5]; at 11.0 µM -2% | [5]; at 33.0 µM 51% | [6]; at 1.2 µM -4% | [6]; at 3.7 µM -10% | [6]; at 11.0 µM 10% | [6]; at 33.0 µM 53% | [7]; [17] -15% | [8]; at 1.2 µM -13% | [8]; at 3.7 µM -22% | [8]; at 11.0 µM 38% | [8]; at 33.0 µM 56% | [9]; [17] 43% | [10]; at 1.2 µM 35% | [10]; at 3.7 µM 34% | [10]; [17] 26% | [10]; at 11.0 µM 4% | [10]; at 33.0 µM 62% | [11]; at 1.2 µM 14% | [11]; at 3.7 µM 11% | [11]; at 11.0 µM 20% | [11]; at 33.0 µM 49% | [12]; at 1.2 µM 26% | [12]; at 3.7 µM 28% | [12]; at 11.0 µM 38% | [12]; at 33.0 µM 67% | [13]; [17] 36% | [14]; at 1.2 µM 2% | [14]; at 3.7 µM 18% | [14]; at 11.0 µM 20% | [14]; at 33.0 µM 50%
active: [1]; at 100.0 µM 95% | [3]; at 100.0 µM 96% | [4]; [18] 100% | [4]; at 50.0 µM 90% | [4]; at 100.0 µM 91% | [5]; [18] 99% | [5]; at 50.0 µM 91.7% | [5]; at 100.0 µM 95% | [6]; at 100.0 µM 93% | [7]; [18] 91% | [8]; at 100.0 µM 94% | [9]; [18] 90% | [10]; [18] 84% | [10]; at 100.0 µM 95% | [11]; at 100.0 µM 96% | [12]; at 100.0 µM 96% | [13]; [18] 99% | [13]; at 50.0 µM 90.4% | [14]; at 100.0 µM 93%

O=c1ccc(N=Nc2ccccc2)ccc1O
inactive: [15]; at 1.2 µM 0% | [15]; at 3.7 µM 42% | [2]; at 1.2 µM -8% | [2]; at 3.7 µM 11% | [4]; at 1.2 µM 18% | [4]; [17] 34% | [5]; at 1.2 µM -1% | [5]; at 3.7 µM 37% | [5]; [17] 28% | [7]; [17] 44% | [8]; at 1.2 µM -6% | [8]; at 3.7 µM 33% | [9]; [17] -3% | [10]; at 1.2 µM 10% | [10]; [17] 22% | [11]; at 1.2 µM 31% | [16]; at 1.2 µM 10% | [12]; at 1.2 µM 4% | [12]; at 3.7 µM 62% | [13]; [17] 59% | [14]; at 1.2 µM 9% | [14]; at 3.7 µM 64%
active: [15]; at 11.0 µM 95% | [15]; at 33.0 µM 99% | [15]; at 100.0 µM 98% | [2]; at 11.0 µM 88% | [2]; at 33.0 µM 98% | [2]; at 100.0 µM 97% | [4]; at 3.7 µM 87% | [4]; at 11.0 µM 97% | [4]; at 33.0 µM 99% | [4]; [18] 99% | [4]; at 50.0 µM 98.7% | [4]; at 100.0 µM 98% | [5]; at 11.0 µM 93% | [5]; at 33.0 µM 99% | [5]; [18] 99% | [5]; at 50.0 µM 98.7% | [5]; at 100.0 µM 98% | [7]; [18] 99% | [7]; at 50.0 µM 98.7% | [8]; at 11.0 µM 93% | [8]; at 33.0 µM 98% | [8]; at 100.0 µM 97% | [9]; [18] 98% | [9]; at 50.0 µM 98.1% | [10]; at 3.7 µM 77% | [10]; at 11.0 µM 97% | [10]; at 33.0 µM 99% | [10]; [18] 99% | [10]; at 50.0 µM 97.8% | [10]; at 100.0 µM 99% | [11]; at 3.7 µM 87% | [11]; at 11.0 µM 99% | [11]; at 33.0 µM 99% | [11]; at 100.0 µM 98% | [16]; at 3.7 µM 90% | [16]; at 11.0 µM 98% | [16]; at 33.0 µM 99% | [16]; at 100.0 µM 99% | [12]; at 11.0 µM 97% | [12]; at 33.0 µM 99% | [12]; at 100.0 µM 98% | [13]; [18] 99% | [13]; at 50.0 µM 98.8% | [14]; at 11.0 µM 97% | [14]; at 33.0 µM 99% | [14]; at 100.0 µM 98%
